The campaign covered roughly 320,000 compounds. About 2,100 (0.66%) were called active. Roughly 53% stayed inconclusive and do not appear here. This is one part of a sample in which actives are shown more often than they occur. Calls come from the whole dose curve; as a rule, active = well fitted inhibition curve with a large enough effect in the signal ratio, with a control signal flat (not every such curve was filed as active); inconclusive = small, poorly fitted or top-dose-only effect, or effect the other way, or a change in a side signal; inactive = flat fitted curve, though single readings scatter; the % refers to the signal ratio.
Potency is the fitted concentration of half-maximal effect.

The nature of this experiment: qHTS Assay for Lipid Storage Modulators in Drosophila S3 Cells.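 For cell number change: cells counted by Cell Tracker Red CMTPX staining in the red channel.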 For lipid storage change, negative = inhibition: % is set by controls: 0 for no effect and ±100 for the full control effect. As to conditions: BODIPY lipid droplet fluorescence, 18-24 h, cells fed with added oleic acid; cell number change: measured here: cell count max response; series mostly up to 46.1 µM; lipid storage change, negative = inhibition: at the top concentration. An outline of the steps: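 Drosophila S3 cells loaded with oleic acid (400 uM, as added) and compounds at several concentrations; lipid droplets imaged by 488-nm laser-scanning cytometry, 500–530 nm intensity and object ratio to cell channel. Percent activity normalized to 20 uM Triacsin C.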
(qHTS replaces the single test concentration by a dilution series.)
As for `Cc1ccc(NC(=O)OCc2cc(-c3ccccc3)on2)cc1`, the “lipid storage change, negative = inhibition” value was 23.7% (inactive) and the cell number change amounted to 4.96%.
In the case of `CCCCn1c(N)c(N(CC(C)C)C(=O)c2cnccn2)c(=O)[nH]c1=O`, the “lipid storage change, negative = inhibition” value is -3.52% (inactive) and the cell number change amounted to -16.5%.
For the molecule `O=C(CN1CCN(S(=O)(=O)c2ccc3ccccc3c2)CC1)Nc1ccc(N2CCOCC2)cc1`, the molecule was called inactive and the cell number change was -8.53%.
As for `COc1cc(NC(=O)COc2ccccc2Cl)ccc1NC(=O)c1cccs1`, the Potency was 4.61 µM (active).
On to `CC(=O)Nc1ccc(C(=O)/C=C/c2ccco2)cc1`, for which the “lipid storage change, negative = inhibition” value was 9.95% (inactive) and the cell number change was -0.499%.
In the same order, the values of `Cc1n[nH]c(=S)n1-c1ccccc1` are 0.353% (inactive) and 8.27%.
As for `COc1ccc(-c2cc3cc(C(=O)O)ccn3c2C(=O)c2ccccc2)cc1`, the “lipid storage change, negative = inhibition” value was -4.15% (inactive) and the cell number change was 2.31%.
Taken in the same sequence, the figures for `CNC(=O)/C(C#N)=C\c1ccc(CNS(=O)(=O)c2ccc(Cl)cc2)o1` were -15.4% (inactive) and -11.3%.
On to `CCOC(=O)c1ccc(NC(=O)Cn2c(=O)oc3ccccc32)cc1`, for which the “lipid storage change, negative = inhibition” value was -11.9% (inactive) and the cell number change amounted to 2.64%.
In the same order, the values of `COc1ccccc1CNc1ncc(-c2ccc(F)cc2)n1C` are -18.1% (inactive) and -1.58%.
Turning to `CCCN1CCc2c(sc(NC(=O)c3ccc(S(=O)(=O)N(C)c4ccccc4)cc3)c2C(=O)NC)C1`, the Potency was 4.11 µM (active) and the cell number change was -17.2%.
For the molecule `Cc1ccc(Nc2nc(N)nc(CN3CCN(C)CC3)n2)cc1`, the Potency was 25.9 µM (active) and the cell number change was -12%.
In the case of `CCCCn1nc2cc(C(=O)NCc3ccc(OC)cc3)ccc2c1OCC`, the “lipid storage change, negative = inhibition” value was -10.4% (inactive) and the cell number change is -2.9%.
`COc1cccc2cc(C(=O)NCc3ccccc3Br)c(=O)oc12`: the “lipid storage change, negative = inhibition” value was 9.42% (inactive) and the cell number change worked out at 1.66%.
Regarding `COc1ccc([C@H]2CC(=O)C=C(c3ccc4c(c3)OCO4)C2)cc1`, the “lipid storage change, negative = inhibition” value is -9.07% (inactive) and the cell number change stood at 2.65%.
Regarding `O=C(NCc1cccnc1)c1ccc(Cl)c(S(=O)(=O)N2CCOCC2)c1`, the outcome was inactive and the cell number change worked out at -4.25%.
As to `CCOC(=O)c1c(NC(=O)CSc2nnc(C)c(=O)[nH]2)sc(C)c1-c1ccc(C)cc1`, the “lipid storage change, negative = inhibition” value is -16.6% (inactive) and the cell number change is 18.2%.
Taken in the same sequence, the figures for `Cc1cc(C)nc(N2CCN(C(=O)CCC(=O)Nc3nnc(C(C)C)s3)CC2)n1` were 0.665% (inactive) and 0.873%.
With `Cc1ccccc1Nc1nccc(N(C)C)c1C#N`, the result was inactive and the cell number change worked out at -17.6%.
As for `Clc1ccc(CN2CCCCCC2)cc1`, the “lipid storage change, negative = inhibition” value was 12.2% (inactive) and the cell number change is 7.51%.
In the same order, the values of `Cc1nn(-c2ccccc2)c(Cl)c1/C=N/NC(=O)CNc1n[nH]c(=O)[nH]c1=O` are -0.0956% (inactive) and 11.6%.
Regarding `CN1C/C(=C\c2ccc(N3CCOCC3)cc2)C(=O)/C(=C/c2ccc(N3CCOCC3)cc2)C1`, the Potency was 7.31 µM (active) and the cell number change came to -12.7%.
`OCCC1CN(Cc2cnc(-c3ccccc3)s2)CCN1Cc1ccccc1` (stereo not given): the “lipid storage change, negative = inhibition” value was -1.73% (inactive) and the cell number change is -2.24%.
`CCOCCCNC(=O)Cn1cc2c(n1)CCCC2`: the “lipid storage change, negative = inhibition” value is -2.58% (inactive) and the cell number change was 13.2%.
For the molecule `CC(C)(C)NC(=O)NC(=O)COC(=O)Cn1c(C(F)(F)F)nc2ccccc21`, the Potency is 5.17 µM (active) and the cell number change stood at -8.07%.
`O=C(Nc1ccc(F)cc1)/C(=C1/CCCCCN1)[N+](=O)[O-]`: the “lipid storage change, negative = inhibition” value is -9.09% (inactive) and the cell number change is 18.2%.
In the case of `Cc1ccc(-c2csc3ncnc(SCC(=O)NCc4ccc5c(c4)OCO5)c23)cc1`, the “lipid storage change, negative = inhibition” value is 4.42% (inactive) and the cell number change came out at -1.52%.
Turning to `COc1ccc(-n2cccc2/C=C2\C(=N)N3N=C(c4ccco4)SC3=NC2=O)cc1`, the “lipid storage change, negative = inhibition” value is -14.1% (inactive) and the cell number change amounted to -5.47%.
In the same order, the values of `CCCCn1c(-c2ccc(OC)cc2)nc2c(=O)n(C)c(=O)[nH]c21` are 4.44% (inactive) and 12.4%.
With `COc1ccc(C(C(=O)NC2CCCC2)N(Cc2cccnc2)C(=O)Cc2cccs2)cc1OC` (stereo not given), the “lipid storage change, negative = inhibition” value is -9.53% (inactive) and the cell number change is 6.84%.
Take `CCCCCn1c(=O)[nH]c2cc(C(=O)N3CCN(c4ccccc4F)CC3)ccc2c1=O`: the call was inactive and the cell number change is 0.806%.
For `COc1ccc(C(=O)OCC(=O)Nc2cc(C)c(C)cc2[N+](=O)[O-])cc1`, the “lipid storage change, negative = inhibition” value is 19.5% (inactive) and the cell number change came out at -12.7%.
Taken in the same sequence, the figures for `CN(c1ccccc1)S(=O)(=O)c1ccc(C(=O)N2CCCC2)cc1` were 15.8% (inactive) and -4.2%.
With `Cc1cc(=O)n2nc(N3CCC(C(=O)N4CCN(C)CC4)CC3)sc2n1`, the Potency was 6.51 µM (active) and the cell number change is 5.43%.
Take `COCc1nnc(NS(=O)(=O)c2c(C)cc(C)cc2C)s1`: the Potency is 18.4 µM (active) and the cell number change is -24.8%.
As to `CN1CCN(C(=O)/C=C/c2ccc([N+](=O)[O-])o2)CC1`, the Potency was 32.6 µM (active) and the cell number change was -21.6%.
`COC(=O)c1ccc(NS(=O)(=O)c2c(C)[nH]c(C)c2C(=O)N2CCCC2)cc1`: the result was inactive and the cell number change is -16.1%.
Consider `COc1ccc(NC(=O)CC2C(=O)N(C)C(=S)N2Cc2ccc3c(c2)OCO3)cc1` (stereo not given), for which the “lipid storage change, negative = inhibition” value is -26.7% (inactive) and the cell number change was 20%.
Taken in the same sequence, the figures for `O=C(O)c1cccc2c1C(=O)N(c1ccccc1)C2` were 7.94% (inactive) and -2.23%.
Turning to `COc1cccc(CNC(=O)CCn2c(=O)c3cccn3c3cccnc32)c1`, the “lipid storage change, negative = inhibition” value is -26% (inactive) and the cell number change is 1.83%.
Taken in the same sequence, the figures for `C/C(Cn1nnc([N+](=O)[O-])n1)=N\NC(=O)c1ccc(C)cc1` were -2.12% (inactive) and 24.7%.
In the same order, the values of `COC(=O)c1ccc2c(=O)n(-c3ccccc3)c(=S)[nH]c2c1` are 11.6% (inactive) and 5.89%.
With `O=C(Nc1ccccc1)c1ccc(NCCc2ccccc2)c([N+](=O)[O-])c1`, the “lipid storage change, negative = inhibition” value is -5.93% (inactive) and the cell number change worked out at -13.2%.
`COc1ccc(Cl)cc1NC(=O)COC(=O)CCNC(C)=O`: the “lipid storage change, negative = inhibition” value is 11.9% (inactive) and the cell number change worked out at 0.288%.
As for `O=C(NCc1ccco1)C(c1ccc(F)cc1)N(CC1CCCO1)C(=O)Cn1nnc2ccccc21` (stereo not given), the outcome was inactive and the cell number change amounted to -18.6%.
On to `O=C(NNS(=O)(=O)c1ccccc1)c1ccc([N+](=O)[O-])cc1`, for which the molecule was called inactive and the cell number change was 3.57%.
Taken in the same sequence, the figures for `Cc1cc(C)c(S(=O)(=O)Nc2nnc(CC(C)C)s2)c(C)c1` were “inactive” and -5.67%.
Turning to `Nc1ncc2c(n1)CCN(c1ccc([N+](=O)[O-])cc1)C2`, the Potency is 23.1 µM (active) and the cell number change is -20.7%.
For `C=CCNC(=O)/C(=C\c1ccc([N+](=O)[O-])cc1)NC(C)=O`, the “lipid storage change, negative = inhibition” value was -2.27% (inactive).
For the molecule `CCOc1ccccc1C(=O)NC(CO)C(=O)O` (stereo not given), the Potency was 20.6 µM (active) and the cell number change came out at -20.4%.
In the case of `CCNC(=O)C(=O)Nc1cc2c3c(c1)CCN3C(=O)CC2`, the Potency is 6.51 µM (active) and the cell number change is -2.95%.

Source of the values: PubChem BioAssay AID2685 (National Center for Advancing Translational Sciences (NCATS), 2010).
